Reference: ChEMBL document CHEMBL2218924, “A broad activity screen in support of a chemogenomic map for kinase signalling research and drug discovery” (Biochem J, 2013)

Target: T1, Mitogen-activated protein kinase kinase kinase 5 (Homo sapiens) (UniProt Q99683)
T1 sequence (whole entry): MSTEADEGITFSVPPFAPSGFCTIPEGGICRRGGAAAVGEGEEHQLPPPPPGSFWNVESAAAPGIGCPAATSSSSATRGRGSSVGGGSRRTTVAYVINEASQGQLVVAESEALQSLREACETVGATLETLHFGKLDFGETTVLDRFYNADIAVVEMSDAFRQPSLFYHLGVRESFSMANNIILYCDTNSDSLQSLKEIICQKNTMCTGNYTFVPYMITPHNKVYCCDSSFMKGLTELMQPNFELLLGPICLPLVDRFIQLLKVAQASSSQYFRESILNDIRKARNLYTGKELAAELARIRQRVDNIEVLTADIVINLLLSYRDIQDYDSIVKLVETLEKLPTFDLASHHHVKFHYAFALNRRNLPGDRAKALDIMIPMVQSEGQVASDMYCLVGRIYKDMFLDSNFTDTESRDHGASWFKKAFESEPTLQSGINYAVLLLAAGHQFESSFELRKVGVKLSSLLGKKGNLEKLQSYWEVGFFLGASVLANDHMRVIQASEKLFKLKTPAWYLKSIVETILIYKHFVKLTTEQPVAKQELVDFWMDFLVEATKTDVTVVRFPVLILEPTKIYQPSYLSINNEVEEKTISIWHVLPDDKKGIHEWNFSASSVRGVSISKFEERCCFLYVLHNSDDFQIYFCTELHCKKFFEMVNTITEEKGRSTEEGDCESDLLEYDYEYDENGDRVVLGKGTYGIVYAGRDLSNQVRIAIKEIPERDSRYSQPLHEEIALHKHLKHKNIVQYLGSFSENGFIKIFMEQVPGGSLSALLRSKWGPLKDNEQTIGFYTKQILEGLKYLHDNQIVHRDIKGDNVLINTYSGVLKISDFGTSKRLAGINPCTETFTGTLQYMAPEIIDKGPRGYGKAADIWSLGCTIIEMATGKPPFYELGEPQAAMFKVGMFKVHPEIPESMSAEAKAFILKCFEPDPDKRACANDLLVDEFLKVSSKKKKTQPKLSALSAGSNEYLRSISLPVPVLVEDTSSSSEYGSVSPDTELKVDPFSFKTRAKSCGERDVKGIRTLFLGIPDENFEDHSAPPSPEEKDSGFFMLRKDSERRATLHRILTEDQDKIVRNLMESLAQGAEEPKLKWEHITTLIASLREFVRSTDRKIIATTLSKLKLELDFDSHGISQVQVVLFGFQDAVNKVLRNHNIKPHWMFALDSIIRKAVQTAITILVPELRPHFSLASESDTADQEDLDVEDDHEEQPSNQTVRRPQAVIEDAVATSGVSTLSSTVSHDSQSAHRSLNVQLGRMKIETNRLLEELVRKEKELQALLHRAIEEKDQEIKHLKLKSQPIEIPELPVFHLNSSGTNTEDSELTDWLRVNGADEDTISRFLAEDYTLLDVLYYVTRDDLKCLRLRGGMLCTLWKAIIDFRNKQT
Conditions: at 1 µM

Row | Structure (SMILES) | residual activity [%]
1 | O=C1C(Cl)=C(N2C(=O)CCC2=O)C(=O)c2ccccc21 | 89
2 | O=C(O)/C=C/c1cc(Br)c(Br)c(Br)c1Br | 98
3 | COc1ccc(-c2cnc3c(-c4ccsc4)cnn3c2)cc1 | 82
4 | COc1cc2nccc(Oc3ccc(NC(=S)NC(=O)c4ccccc4C)cc3)c2cc1OC | 88
5 | O=C1Nc2ccc(Cl)cc2/C1=C/c1cc(Cl)c(O)c(Cl)c1 | 93
6 | CC(C)(C)n1nc(Cc2cccc3ccccc23)c2c(N)ncnc21 | 111
7 | O=c1cc(N2CCNCC2)oc2c(-c3ccccc3)cccc12 | 90
8 | Nc1ncnc2c1c(-c1ccc(Oc3ccccc3)cc1)cn2C1CCCC1 | 90
9 | O=C1NC(=O)c2c1c1c3ccccc3[nH]c1n1cncc21 | 99
10 | O=c1cc(N2CCOCC2)oc2c1ccc1ccccc12 | 88
11 | CCN(CC)CCNC(=O)c1c(C)[nH]c(/C=C2\C(=O)Nc3ccc(Cl)cc32)c1C | 60
12 | CC(C)c1nn(-c2c(Cl)cccc2Cl)c2nc(Cc3ccc(OCCO)cc3)[nH]c(=O)c12 | 95
13 | Cn1sc(=O)n(Cc2ccccc2)c1=O | 81
14 | O=C1Cc2c([nH]c3ccc([N+](=O)[O-])cc23)-c2ccccc2N1 | 106
15 | O=C(CCCc1ccc(-c2ccccc2F)cc1)Nc1ccc(O)cc1 | 99
16 | Cn1c2ccccc2c2c3c(c4c5ccccc5n(CCC#N)c4c21)CNC3=O | 17
